According to PubChem BioAssay AID2283312 (EPA ToxCast):
Inconclusive results are not listed. The source made the active and inactive calls. The calls were made as follows: active = hit-call score of the fitted dose curve at least 0.9, where 1 is the maximum; inconclusive = response in the unintended direction; inactive = score below 0.9.

molecular target: rat Vasoactive Intestinal Peptide Receptor (VIP), Non-selective Binding, Vipr1 (gene 24875) (UniProt P30083); assay: NVS_GPCR_rVIP_NonSelective: NovaScreen (NVS) G Protein-Coupled Receptor Assay for rat Vasoactive Intestinal Peptide Receptor (VIP), Non-selective Binding
Method: NVS_GPCR_rVIP_NonSelective is a biochemical, single-readout assay that uses extracted gene-proteins from Rat forebrain membranes in a tissue-based cell-free assay. Measurements were taken 1 hour after chemical dosing in a 96-well plate.NVS_GPCR_rVIP_NonSelective is one of one assay component(s) measured or calculated from the NVS_GPCR_rVIP_NonSelective assay. It is designed to make measurements of radioligand binding, a form of binding reporter, as detected with scintillation counting signals by Filter-based radiodetection technology.Data from the assay component NVS_GPCR_rVIP_NonSelective was analyzed into 1 assay endpoint. This assay endpoint, NVS_GPCR_rVIP_NonSelective, was analyzed in the positive analysis fitting direction relative to DMSO as the negative control and baseline of activity. Using a type of binding reporter, loss-of-signal activity can be used to understand changes in the binding as they relate to the gene Vipr1. Furthermore, this assay endpoint can be referred to as a primary readout, because the performed assay has only produced 1 assay endpoint. To generalize the intended target to other relatable targets, this assay endpoint is annotated to the gpcr intended target family, where the subfamily is secretin receptor.
Binding assays used specific radioligands (tritiated, iodinated) with non-radioactive competitive displacement ligands in agonist or antagonist protocols (as indicated) and various reference compounds and inhibitors to titrate specific binding to receptors and transporters. Most enzyme assays (CYPs, kinases, phosphatases, proteases, HDACs) used recombinant protein and specific substrates (fluorescence mostly, some colorimetric and radioactive) and inhibitors, followed by a biochemical separation of substrate and product. All assays for the biochemical HTS were initially run in duplicate at a single concentration (10 uM for CYP450 assays and 25 uM for all others). Assay-chemical combinations meeting a pre-defined threshold (e.g., 30% inhibition and other criteria defined below) were then run in singleton concentration-response format with maximum concentration of 20 uM for CYPs and 50 uM for all others. Each assay was run with positive and negative controls, and concurrent controls on every plate. The follow-up (secondary) screen tested active chemical-pairs in concentration series, as well as a few additional assays not tested in the primary screen, some selected negative inactives, and several cases re-run in the concentration series for confirmatory purposes.

Chain of rat Vasoactive Intestinal Peptide Receptor (VIP), Non-selective Binding, Vipr1 (gene 24875) (P30083 whole entry, looked up): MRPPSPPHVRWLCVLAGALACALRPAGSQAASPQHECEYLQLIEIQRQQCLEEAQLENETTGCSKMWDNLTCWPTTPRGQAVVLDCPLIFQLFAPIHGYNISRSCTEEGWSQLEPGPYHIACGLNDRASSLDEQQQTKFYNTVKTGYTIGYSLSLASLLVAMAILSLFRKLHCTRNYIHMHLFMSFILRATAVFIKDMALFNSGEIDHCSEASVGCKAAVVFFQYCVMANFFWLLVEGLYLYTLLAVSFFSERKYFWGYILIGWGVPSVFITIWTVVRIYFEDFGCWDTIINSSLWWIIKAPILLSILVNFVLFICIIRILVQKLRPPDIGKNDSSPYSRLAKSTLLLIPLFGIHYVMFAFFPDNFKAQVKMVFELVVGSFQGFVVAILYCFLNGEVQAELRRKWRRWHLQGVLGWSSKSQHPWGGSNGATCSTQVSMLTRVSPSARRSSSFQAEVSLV

Row | SMILES | AC50 | outcome
1 | CCC[CH2][Sn]([Cl])([CH2]CCC)[CH2]CCC | 7.97 µM (active) | –
2 | CC[C@H](C)[C@H]1O[C@]2(C=C[C@@H]1C)C[C@@H]1C[C@@H](C/C=C(\C)[C@@H](O[C@H]3C[C@H](OC)[C@@H](O[C@H]4C[C@H](OC)[C@@H](NC)[C@H](C)O4)[C@H](C)O3)[C@@H](C)/C=C/C=C3\CO[C@@H]4[C@H](O)C(C)=C[C@@H](C(=O)O1)[C@]34O)O2 | – | inactive
3 | Nc1c(Cl)c(F)nc(OCC(=O)O)c1Cl | – | inactive
4 | CC(C)N1C(=O)N(c2ccccc2)CSC1=NC(C)(C)C | – | inactive
5 | Cc1ccc(-c2c(Cl)nc(C#N)n2S(=O)(=O)N(C)C)cc1 | – | inactive
6 | CC(=O)[O][Hg][c]1ccccc1 | – | inactive
7 | COP(=S)(OC)Oc1nc(Cl)c(Cl)cc1Cl | – | inactive
8 | C=C(C)C(=O)[O][Sn]([CH2]CCC)([CH2]CCC)[CH2]CCC | 14.9 µM (active) | –
9 | Oc1ccccc1-c1ccccc1 | – | inactive
10 | CCOP(=O)(OCC)Oc1nc(Cl)c(Cl)cc1Cl | – | inactive
